Data: publication PMC5540273 (PLoS ONE, 2017)
Like-named read-outs stand apart in the source and are kept apart here.

Legend:
[1] = system: T1, MLK1; settings: concentration: 1 μM, replicates: in singlicate; n = 1
T1 construct: gene MAP3K9

[2] = system: MLK2; settings: concentration: 1 μM, replicates: in singlicate; n = 1
[3] = system: MLK3; settings: concentration: 1 μM, replicates: in singlicate; n = 1
[4] = system: MRCKA; settings: n = 1
[5] = system: T2, MRCKB; settings: concentration: 1 μM, replicates: in singlicate; n = 1
T2 construct: gene CDC42BPB

[6] = system: MST1R; settings: concentration: 1 μM, replicates: in singlicate; n = 1
[7] = system: T3, MST1; settings: concentration: 1 μM, replicates: in singlicate; n = 1
T3 construct: gene STK4

[8] = system: T4, MST2; settings: concentration: 1 μM, replicates: in singlicate; n = 1
T4 construct: gene STK3

[9] = system: T5, MST3; settings: concentration: 1 μM, replicates: in singlicate; n = 1
T5 construct: gene STK24

[10] = system: MST4; settings: concentration: 1 μM, replicates: in singlicate; n = 1
[11] = concentration: 1 μM, replicates: in singlicate
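Further: KINOMEscan kinase panel screen.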

SMILES | %Inh [1] | %Inh [2] | %Inh [3] | %Inh [4, 11] | %Inh [5] | %Inh [6] | %Inh [7] | %Inh [8] | %Inh [9] | %Inh [10] | %Inh ([4]; 1 µM)
CN1CCN(Cc2cccc(-c3ccc4c(Nc5ccc(Oc6ccccc6)cc5)ccnc4c3)c2)CC1 [GW578342] | 4% | 5% | 4% | 0% | 0% | 35% | 12% | 0% | 3% | 0% | 
COc1cc2c(cc1OCCN1CCNCC1)ncc1c3ccc(C#N)cc3[nH]c21 | 0% | 0% | 0% | 6% | 0% | 9% | 0% | 60% | 12% | 28% | 
Fc1ccc(-c2ncn(C3CCNCC3)c2-c2ccnc(Oc3ccc(-c4ccccc4)cc3)n2)cc1 [SB-245391] | 52% | 46% | 0% | 26% | 59% | 0% | 27% | 30% | 14% | 31% | 
O=C(Nc1n[nH]c2nc(-c3ccc(O)cc3)ccc12)C1CC1 [SB-710363] | 0% | 0% | 0% | 0% | 0% | 0% | 0% | 0% | 0% | 9% | 
CCc1ccc(-c2ccc3c(c2)-c2c(cnn2C)S(=O)(=O)N3C)cc1 | 7% | 0% | 0% | 0% | 0% | 31% | 0% | 0% | 0% | 0% | 
CCn1c(-c2nonc2N)nc2c(C#CC(C)(C)O)ncc(OCCCCN)c21.O=C(O)C(F)(F)F.O=C(O)C(F)(F)F [GSK507274] | 0% | 0% | 0% |  | 5% | 33% | 3% | 0% | 0% | 2% | 17%
O=C(Nc1cccc(Oc2ccc3nc(NC(=O)C4CC4)cn3n2)c1)c1ccccc1C(F)(F)F | 6% | 4% | 0% | 24% | 0% | 23% | 10% | 18% | 0% | 0% | 
COc1cc(Nc2ncc3c(C)nc(-c4cc5ccccc5[nH]4)n3n2)cc(OC)c1OC [GW869516] | 93.8% | 89% | 87% | 4% | 7% | 0% | 0% | 29% | 0% | 0% | 
Cc1ccc(C(=O)N2CC[C@@H](O)C2)cc1-n1c(C)cc(OCc2ccc(F)cc2F)c(Br)c1=O | 0% | 5% | 0% | 0% | 0% | 3% | 0% | 5% | 5% | 0% | 
CC(C)c1nc(-c2cccc(NS(=O)(=O)c3c(F)cccc3F)c2F)c(-c2ccnc(Nc3ccc(N4CCOCC4)nc3)n2)s1 [GSK2008607] | 96.3% | 100% | 92.7% | 0% | 0% | 82% | 55% | 0% | 63% | 39% | 
COc1cc(Nc2nccc(N3CCC(NC(=O)c4cc5ccccc5s4)C3)n2)cc(OC)c1OC (centres unmarked) [GSK1379760] | 58% | 46% | 53% | 11% | 0% | 39% | 9% | 0% | 11% | 100% | 
COc1cc(Nc2nccc(-c3c(-c4cccc(NC(=O)c5c(F)cccc5F)c4)nn4ncccc34)n2)cc(OC)c1OC [GSK327238] | 9% | 39% | 50% | 100% | 98.9% | 79% | 96.6% | 92.1% | 64% | 42% | 
C[C@@H](Oc1cc(-n2cnc3cc(-c4ccnc(NCCS(C)(=O)=O)c4)ccc32)sc1C(N)=O)c1ccccc1Cl [GSK907232] | 14% | 20% | 42% | 0% | 8% | 57% | 64% | 0% | 0% | 4% | 
Cl.Cl.NCC(NC(=O)c1cc(-c2ccccc2)c(-c2ccnc3[nH]ccc23)s1)c1ccccc1 (centres unmarked) [GSK1321561] | 0% | 23% | 11% | 73% | 90.7% | 42% | 0% | 0% | 0% | 27% | 
COC(=O)Nc1nc2cc(Oc3ccc(NC(=O)Nc4cc(C(F)(F)F)ccc4F)cn3)ccc2[nH]1.Cl.Cl [GW681170] | 12% | 0% | 10% | 16% | 0% | 17% | 0% | 0% | 0% | 0% | 
CC(=O)N1CCN(c2ccc(Nc3nccc(-c4sc(C(C)C)nc4-c4cccc(NS(=O)(=O)c5cccc(Cl)c5)c4)n3)cn2)CC1 [GSK1660437] | 33% | 33% | 46% | 0% | 0% | 15% | 4% | 0% | 6% | 1% | 
Cc1cccc(NC(=O)Nc2ccc(Oc3ncnc4ccn(C)c34)cc2)c1 | 2% | 0% | 0% | 0% | 0% | 7% | 14% | 0% | 0% | 0% | 
c1ccc(-c2cnc3nccnn23)cc1 [AH20685] | 0% | 0% | 0% | 0% | 0% | 38% | 5% | 0% | 0% | 0% | 
CN(c1ccc(NC(=O)Nc2cc(C(F)(F)F)ccc2F)cc1)c1ccnc(Nc2ccc(S(N)(=O)=O)cc2)n1 [GW809893] | 75% | 34% | 66% | 0% | 0% | 99.7% | 80% | 2% | 29% | 28% | 
Nc1ncc(-c2cccnc2)c2scc(-c3ccc4c(c3)CCN4C(=O)Cc3ccccc3)c12 [GSK683281] | 10% | 11% | 7% | 23% | 79% | 78% | 95.8% | 36% | 8% | 13% | 
Cl.NC(=O)c1cccc(Nc2nccc(Nc3ccc(Oc4c(Cl)cccc4Cl)c(Cl)c3)n2)c1 [GW659009] | 0% | 0% | 0% | 0% | 0% | 3% | 75% | 11% | 0% | 0% | 
Cc1ccc(S(=O)(=O)Nc2ccc(Nc3nccc(Nc4cccc5[nH]ncc45)n3)cc2)cc1 [GSK581271] | 0% | 0% | 0% | 7% | 0% | 35% | 46% | 0% | 11% | 0% | 

SMILES | %Inh [1] | %Inh [2] | %Inh [3] | %Inh [4, 11] | %Inh [5] | %Inh [6] | %Inh [7] | %Inh [8] | %Inh [9] | %Inh [10] | %Inh ([4]; 1 µM)
c1ccc(-c2n[nH]cc2Nc2ccnc3ccccc23)nc1 [GW694077] | 11% | 0% | 0% | 18% | 0% | 12% | 0% | 0% | 0% | 0% | 
c1ccc(Oc2ccc(Nc3ccnc4cc(-c5ccc(CNCCN6CCOCC6)o5)ccc34)cc2)nc1 [GW567145] | 0% | 0% | 0% | 0% | 0% | 16% | 0% | 0% | 11% | 0% | 
COCCOCCOc1cc2ncc3c4ccc(C#N)cc4[nH]c3c2cc1OC | 22% | 0% | 53% | 12% | 24% | 0% | 12% | 76% | 0% | 0% | 
CNC(=O)c1ccccc1Nc1nc(Nc2ccc(N3CCOCC3)cc2)ncc1Cl.Cl [GSK1576028] | 97.6% | 82% | 86% | 6% | 0% | 92.9% | 99.1% | 97.5% | 61% | 85% | 
COc1cc(Nc2nccc(N3CCC(NC(=O)Nc4cccc(C(C)=O)c4)C3)n2)cc(OC)c1OC (centres unmarked) [GSK1379753] | 48% | 0% | 45% | 18% | 0% | 36% | 89% | 31% | 2% | 0% | 
CCCCc1nn2ncccc2c1-c1ccnc(Nc2ccc(N3CCN(C)CC3)cc2)n1 [GW684941] | 0% | 5% | 0% | 19% | 17% | 45% | 0% | 0% | 1% | 0% | 
CC(=O)Nc1nc2cnc(Nc3cc(NC(=O)c4cccc(C5(C#N)CC5)c4Cl)ccc3C)nc2s1 | 4% | 10% | 0% | 5% | 0% | 13% | 0% | 12% | 6% | 0% | 
Cn1cc(-c2ccc3c(c2)CCN3C(=O)Cc2cccc(Cl)c2)c2c(N)ncnc21 [GSK2606590] | 70% | 77% | 73% | 0% | 0% | 38% | 97.2% | 0% | 17% | 19% | 
O=C(Nc1cccc(-c2nn3ncccc3c2-c2ccnc(Nc3ccccc3)n2)c1)c1c(F)cccc1F [GSK198271] | 0% | 0% | 11% | 69% | 88% | 15% | 47% | 100% | 12% | 0% | 
O=c1[nH]cc(-c2ccc(N3CCOCC3)cc2)c2sc(-c3cn[nH]c3)cc12 [GSK2276055] | 0% | 0% | 0% | 0% | 0% | 31% | 0% | 32% | 29% | 0% | 
CSc1cccc2c(-c3ccncn3)c(-c3ccc(F)cc3)nn12 [GW514786] | 14% | 19% | 12% | 25% | 14% | 18% | 5% | 14% | 5% | 6% | 
O=C(O)C(F)(F)F.O=C(O)C(F)(F)F.O=c1[nH]ccc2nc(N[C@@H]3CCCNC3)nc(Nc3ccc(S(=O)(=O)N4CCOCC4)cc3)c12 [GSK2177277] | 96.4% | 83% | 98.4% | 35% | 80% | 57% | 99.3% | 41% | 97.5% | 98.9% | 
Cn1cc(-c2ccc3c(c2)CCN3C(=O)Cc2cccc(F)c2)c2c(N)ncnc21 [GSK2603358] | 20% | 11% | 37% | 5% | 0% | 49% | 95.8% | 69% | 15% | 8% | 
O=C(NC1CCN(c2ccnc(Nc3ccc(F)cc3)n2)C1)c1cc2ccccc2s1 (centres unmarked) [GSK1379716] | 0% | 0% | 29% | 10% | 5% | 34% | 9% | 0% | 0% | 0% | 
COC(=O)Nc1nc2ccc(Oc3ccc(NC(=O)Nc4cc(C(F)(F)F)ccc4F)cc3)cc2n1C.Cl [GW692089] | 0% | 0% | 19% | 0% | 0% | 14% | 0% | 0% | 3% | 0% | 
Cl.Cl.NCC(C(=O)Nc1cc(Br)c(-c2ccnc3[nH]ccc23)s1)c1ccccc1 (centres unmarked) [GSK1269851] | 0% | 18% | 11% | 0% | 25% | 47% | 0% | 7% | 0% | 11% | 
FC(F)(F)c1ccc(/C=C/c2cncnc2Nc2ccc3[nH]c(Cc4ccccc4)nc3c2)cc1 [GW709199] | 19% | 11% | 1% | 31% | 26% | 0% | 2% | 0% | 0% | 0% | 
COc1cccc(NC(=O)NC2CCN(c3ccnc(Nc4cc(OC)c(OC)c(OC)c4)n3)C2)c1 (centres unmarked) [GSK1379763] | 48% | 0% | 38% | 11% | 60% | 31% | 0% | 3% | 0% | 0% | 
CCS(=O)(=O)c1ccc(OC)c(Nc2nccc(-c3c(-c4cccc(NC(=O)c5c(F)cccc5F)c4)nn4ncccc34)n2)c1 [GSK326180] | 0% | 0% | 0% | 24% | 11% | 0% | 21% | 28% | 0% | 0% | 
COc1cccc(C(=O)Nc2cccc(Oc3ccc4nc(NC(=O)C5CC5)cn4n3)c2)c1 | 8% | 0% | 2% | 21% | 0% | 17% | 9% | 0% | 15% | 0% | 
COc1ccc(CNC(=O)NC2CCN(c3ccnc(Nc4ccc(F)cc4)n3)CC2)cc1 [GSK1379788] | 0% | 0% | 0% | 19% | 0% | 35% | 3% | 0% | 0% | 0% | 
Cc1occc1-c1ncc(OC[C@@H](N)Cc2c[nH]c3ccccc23)cc1-c1ccc2[nH]nc(C)c2c1.O=C(O)C(F)(F)F [GSK682037] | 12% | 0% | 28% | 38% | 72% | 41% | 71% | 90% | 55% | 85% | 
